Screening results: PubChem BioAssay, several laboratories
Sampled rows, rich in hits. Any-hit rate of the full collection: about 2.4%.
MEKK2 mut-MEK5 – MEK5 binding signal on mutant MEKK2 PB1, primary screen, biochemical, multiplex bead flow cytometry, Alexa488-MEK5; Alexa488-MEK5 binding to MEKK2 mutant; percent response, % at 10 µM; actives 0.35% (n = 290,000); AID 1530, 2009; in the data active = percent response above about 24%, passing the limit was not always enough
Arbovirus inh – antivirals against arbovirus infection, primary screen, cell-based, full library, 10K replicate subset; arbovirus infection cell-based antiviral screen; inhibition, % at 10 µM; actives 0.37% (n = 200,000); in the data active = inhibition above about 30%
Pf gametocyte – late stage P. falciparum gametocyte viability inhibitors, primary screen, ATP luminescence, HTS. AID 743093, 2013. P. falciparum stage V gametocytes, 24 h. inhibition, % at 10.9 µM. actives 0.065% (n = 150,000);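 active = inhibition above the mean plus 3 SD of compounds within the control limits, set per campaign, cut at about 38% in these data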
MEKK3 PB1 HTS – modulators of MEKK3-MEK5 PB1 binding, primary screen, biochemical, wildtype MEKK3, multiplex bead flow cytometry, Alexa488-MEK5; AID 1529, 2009; Mitogen-activated protein kinase kinase kinase 3 (Homo sapiens), Q99759; binding response (% of control), % at 10 µM; bead-based flow cytometry, Alexa488-MEK5 binding to MEKK3; actives lie on both sides; 0 = blocked by unlabeled MEK5, 100 = vehicle; actives 1.4% (n = 290,000);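 active = binding response more than 3 SD above or below the average of its plate-row segment, actives on both sides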;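 also: Alexa488 bead fluorescence after subtracting the streptavidin-only scavenger bead signal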
Target sequence (Q99759 whole entry, looked up): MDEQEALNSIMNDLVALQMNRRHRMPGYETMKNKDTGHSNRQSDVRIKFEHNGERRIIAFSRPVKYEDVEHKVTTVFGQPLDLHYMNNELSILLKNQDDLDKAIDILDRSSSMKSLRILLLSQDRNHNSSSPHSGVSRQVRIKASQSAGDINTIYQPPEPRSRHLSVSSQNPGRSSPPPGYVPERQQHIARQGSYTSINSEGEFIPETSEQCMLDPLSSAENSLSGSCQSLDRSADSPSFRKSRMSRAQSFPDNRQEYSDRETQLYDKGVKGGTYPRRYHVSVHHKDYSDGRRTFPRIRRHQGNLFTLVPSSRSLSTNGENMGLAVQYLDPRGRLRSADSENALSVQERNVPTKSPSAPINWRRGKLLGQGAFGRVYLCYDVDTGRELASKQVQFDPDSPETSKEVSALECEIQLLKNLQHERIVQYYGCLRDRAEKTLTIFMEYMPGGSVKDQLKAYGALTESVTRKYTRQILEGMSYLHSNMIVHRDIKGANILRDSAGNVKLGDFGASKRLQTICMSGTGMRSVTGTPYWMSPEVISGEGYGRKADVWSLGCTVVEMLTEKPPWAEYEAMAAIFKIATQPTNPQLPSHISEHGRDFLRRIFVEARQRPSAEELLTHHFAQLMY
MEKK2 WT-MEK5 – modulators of MEK5 binding to wildtype MEKK2, primary screen, biochemical, multiplex bead flow cytometry, Alexa488-MEK5; Mitogen-activated protein kinase kinase kinase 2 (Homo sapiens), Q9Y2U5; Alexa488-MEK5 binding to MEKK2 WT; actives lie on both sides; binding response (% of control), % at 10 µM; actives 1.1% (n = 290,000); AID 1531, 2009; in the data active = binding response below about 67% or above about 130%
MEKK2wt confirm – modulators of MEK5 binding to wildtype MEKK2, confirmation, biochemical, single concentration, multiplex bead flow cytometry; actives 2.4% (n = 5,900); binding response (% of control), % at 10 µM; Alexa488-MEK5 binding to MEKK2 WT; actives lie on both sides; AID 1892, 2009; shares compounds with MEKK3 PB1 HTS; in the data active = binding response below about 16% or above about 210%; inactive = in between
MEKK2mut confirm – mutant MEKK2 PB1-MEK5 binding signal retest – biochemical, single concentration, multiplex bead flow cytometry, confirmation | shares compounds with MEKK3 PB1 HTS | Alexa488-MEK5 binding to MEKK2 mutant | percent response, % at 10 µM | actives 2% (n = 5,900); in the data active = percent response mostly above about 71%, no sharp cut-off; inactive = mostly below about 38%;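 also: higher means compound restores mutant binding toward wildtype level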
MEKK3 confirm – MEKK3 wild-type PB1 binding to MEK5, inhibitors, confirmation, biochemical, bead multiplex flow cytometry, single concentration, wildtype | shares compounds with MEKK3 PB1 HTS | binding response (% of control), % at 10 µM | AID 1894, 2009 | actives 1.8% (n = 5,900) | Alexa488-MEK5 binding to MEKK3; stronger effect = lower value;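 active = binding response below 72% of control, or above a set upper limit, though filed actives all read lower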
Numbers stand for hits; [ ] = dose if it differs, or a comment.

How did O=C(N/N=C/c1ccc([N+](=O)[O-])o1)c1cc2ccccc2o1 do in these assays?
MEKK2 mut-MEK5: inactive; Pf gametocyte: inactive; MEKK3 PB1 HTS: inactive; MEKK2 WT-MEK5: inactive

What do the screens show for `CC(NC(=O)Nc1ccc(F)cc1)c1ccc2c(c1)OCO2` (centres undefined)?
MEKK2 mut-MEK5: inactive; MEKK3 PB1 HTS: inactive; MEKK2 WT-MEK5: inactive

How did CC1(C)C(=O)OC(c2cccn2-c2ccc([N+](=O)[O-])cc2)C(C)(C)C1=O (centres undefined) do in these assays?
MEKK2 mut-MEK5: inactive; Arbovirus inh: inactive; Pf gametocyte: inactive; MEKK3 PB1 HTS: 136; MEKK2 WT-MEK5: inactive; MEKK2wt confirm: inactive; MEKK2mut confirm: inactive; MEKK3 confirm: inactive

What do the screens show for `CCN(CC)c1ccc(CNc2ccc3c(c2)ncn3C(C)(C)C)cc1`?
MEKK2 mut-MEK5: inactive; MEKK3 PB1 HTS: inactive; MEKK2 WT-MEK5: 135; MEKK2wt confirm: inactive; MEKK2mut confirm: inactive; MEKK3 confirm: inactive

What do the screens show for `COc1ccccc1N1CCN(CCCNC(=O)Nc2ccccc2C)CC1`?
MEKK2 mut-MEK5: 29; Arbovirus inh: inactive; Pf gametocyte: inactive; MEKK3 PB1 HTS: inactive; MEKK2 WT-MEK5: inactive; MEKK2wt confirm: inactive; MEKK2mut confirm: inactive; MEKK3 confirm: inactive

Results for O=C(NN1C(=O)c2cc(Br)ccc2NC1c1cc(Br)cc(Br)c1O)c1ccncc1 (centres undefined) ?
MEKK2 mut-MEK5: inactive; Arbovirus inh: inactive; Pf gametocyte: inactive; MEKK3 PB1 HTS: 133; MEKK2 WT-MEK5: inactive; MEKK2wt confirm: inactive; MEKK2mut confirm: inactive; MEKK3 confirm: inactive

How did CC(C)(C)n1cnc2cc(NCc3ccc(Br)cc3)ccc21 do in these assays?
MEKK2 mut-MEK5: inactive; MEKK3 PB1 HTS: inactive; MEKK2 WT-MEK5: 137; MEKK2wt confirm: inactive; MEKK2mut confirm: inactive; MEKK3 confirm: inactive

Results for COc1ccc(C(=O)/C=C/Nc2ccc([N+](=O)[O-])cc2)cc1 ?
MEKK2 mut-MEK5: inactive; Arbovirus inh: inactive; Pf gametocyte: inactive; MEKK3 PB1 HTS: 70[inhibitor]; MEKK2 WT-MEK5: inactive; MEKK2wt confirm: inactive; MEKK2mut confirm: inactive; MEKK3 confirm: inactive

How did COc1cc(C(CCN2CCCCC2)c2c(OC)cc(OC)c3c(-c4ccccc4)cc(=O)oc23)cc(OC)c1OC (centres undefined) do in these assays?
MEKK2 mut-MEK5: inactive; Pf gametocyte: inactive; MEKK3 PB1 HTS: inactive; MEKK2 WT-MEK5: inactive

How did COCc1cc(C)nc(OC)c1C(N)=O do in these assays?
MEKK2 mut-MEK5: inactive; Arbovirus inh: inactive; MEKK3 PB1 HTS: inactive; MEKK2 WT-MEK5: inactive

What do the screens show for `Cc1ccc(NC(=O)NCC2CCN(Cc3cccc(Cl)c3)CC2)cc1Cl`?
MEKK2 mut-MEK5: inactive; Arbovirus inh: inactive; Pf gametocyte: inactive; MEKK3 PB1 HTS: inactive; MEKK2 WT-MEK5: 182; MEKK2wt confirm: inactive; MEKK2mut confirm: inactive; MEKK3 confirm: inactive

Results for O=S(=O)(c1ccccc1)N1CCN(c2ncccn2)CC1 ?
MEKK2 mut-MEK5: inactive; Arbovirus inh: inactive; MEKK3 PB1 HTS: inactive; MEKK2 WT-MEK5: inactive

What do the screens show for `Cc1ccc(-n2cc(CNCC3CC(=O)N(C4CC4)C3)c(-c3cccc(C)c3)n2)cc1` (centres undefined)?
MEKK2 mut-MEK5: inactive; Arbovirus inh: inactive; Pf gametocyte: inactive; MEKK3 PB1 HTS: inactive; MEKK2 WT-MEK5: 143; MEKK2wt confirm: inactive; MEKK2mut confirm: inactive; MEKK3 confirm: inactive

How did O=C(c1ccco1)N1c2ccccc2Sc2ccccc21 do in these assays?
MEKK2 mut-MEK5: inactive; Arbovirus inh: inactive; Pf gametocyte: inactive; MEKK3 PB1 HTS: inactive; MEKK2 WT-MEK5: inactive

Results for Cc1cc(OCCCn2ccnc2)ccc1[N+](=O)[O-] ?
MEKK2 mut-MEK5: inactive; MEKK3 PB1 HTS: inactive; MEKK2 WT-MEK5: inactive

How did COC(=O)C1=C(C)N(CC2CC2)C(=NCc2cccc(Cl)c2)N[C@H]1c1ccccc1 do in these assays?
MEKK2 mut-MEK5: 26.0; MEKK3 PB1 HTS: inactive; MEKK2 WT-MEK5: inactive; MEKK2wt confirm: inactive; MEKK2mut confirm: inactive; MEKK3 confirm: inactive

What do the screens show for `O=C(/C=C/c1ccc2c(c1)OCO2)Nc1nc(-c2ccccc2)cs1`?
MEKK2 mut-MEK5: inactive; Arbovirus inh: inactive; Pf gametocyte: inactive; MEKK3 PB1 HTS: inactive; MEKK2 WT-MEK5: inactive

What do the screens show for `COc1ccc2c(c1)C(c1cccs1)=NNC(c1ccncc1)=N2`?
MEKK2 mut-MEK5: inactive; Arbovirus inh: inactive; MEKK3 PB1 HTS: inactive; MEKK2 WT-MEK5: inactive

What do the screens show for `Cc1cc(C)nc(N/N=C/c2ccccc2Cl)n1`?
MEKK2 mut-MEK5: inactive; Pf gametocyte: inactive; MEKK3 PB1 HTS: inactive; MEKK2 WT-MEK5: inactive

What do the screens show for `CCOC(=O)C[N+]1(C)CCN(C(C)=O)CC1`?
MEKK2 mut-MEK5: inactive; Arbovirus inh: inactive; Pf gametocyte: inactive; MEKK3 PB1 HTS: inactive; MEKK2 WT-MEK5: inactive

Results for CCCCCc1cc(=O)oc2c(C(CCN3CCCCC3)c3ccc(OC)cc3)c(OC)cc(OC)c12 (centres undefined) ?
MEKK2 mut-MEK5: 67; Pf gametocyte: inactive; MEKK3 PB1 HTS: inactive; MEKK2 WT-MEK5: 164; MEKK2wt confirm: 208; MEKK2mut confirm: inactive; MEKK3 confirm: inactive

Results for COc1cc(C(CCN2CCCC2)c2c(OC)cc(OC)c3c(C)cc(=O)oc23)cc(OC)c1OC (centres undefined) ?
MEKK2 mut-MEK5: inactive; MEKK3 PB1 HTS: inactive; MEKK2 WT-MEK5: inactive

How did Cc1nc2ccccc2c2oc(C(=O)N3CCC(N4CCCCC4)CC3)cc12 do in these assays?
MEKK2 mut-MEK5: 26; Arbovirus inh: inactive; MEKK3 PB1 HTS: inactive; MEKK2 WT-MEK5: 138; MEKK2wt confirm: inactive; MEKK2mut confirm: inactive; MEKK3 confirm: inactive

What do the screens show for `CCCNC(=O)c1ccc2c(c1)C1C3CCC(C3)C1C(c1ccccc1)N2` (centres undefined)?
MEKK2 mut-MEK5: inactive; Arbovirus inh: inactive; Pf gametocyte: inactive; MEKK3 PB1 HTS: inactive; MEKK2 WT-MEK5: inactive

What do the screens show for `Cc1ccc(OCCn2ccnc2)c([N+](=O)[O-])c1`?
MEKK2 mut-MEK5: inactive; Pf gametocyte: inactive; MEKK3 PB1 HTS: inactive; MEKK2 WT-MEK5: 136; MEKK2wt confirm: inactive; MEKK2mut confirm: inactive; MEKK3 confirm: inactive

How did O=[N+]([O-])c1ccc(C[n+]2cccc3c4ccccc4ccc32)cc1 do in these assays?
MEKK2 mut-MEK5: inactive; Arbovirus inh: inactive; MEKK3 PB1 HTS: inactive; MEKK2 WT-MEK5: 8.0[inhibitor]; MEKK2wt confirm: inactive; MEKK2mut confirm: inactive; MEKK3 confirm: inactive

What do the screens show for `COc1cc2c(C(=O)N3CCOCC3)c(CSc3ccccc3)n(C)c2cc1Br`?
MEKK2 mut-MEK5: inactive; Arbovirus inh: inactive; Pf gametocyte: inactive; MEKK3 PB1 HTS: inactive; MEKK2 WT-MEK5: inactive

What do the screens show for `CC(C)Oc1c(N2CCOCC2)c(=O)c1=O`?
MEKK2 mut-MEK5: inactive; Pf gametocyte: inactive; MEKK3 PB1 HTS: inactive; MEKK2 WT-MEK5: inactive
